Measurements from PubChem BioAssay (NCATS).
Records with an inconclusive call do not appear. Active and inactive are the calls of the source. Unless noted, calls follow the shape of the full dose curve.

What was measured:
[1] = qHTS for Inhibitors of the Functional Ribonucleoprotein Complex (vRNP) of Lassa (LASV) Arenavirus: LASV Primary Screen - GLuc reporter signal (AID 1347082; calls by dose curve; tested in HEK293 reporter line; also: nearly all actives have a fitted effect of over 60% in size)
[2] = qHTS for Inhibitors of the Functional Ribonucleoprotein Complex (vRNP) of Lassa (LASV) Arenavirus: Viability assay - alamar blue signal for LASV Primary Screen (AID 1347083; calls by dose curve; tested in HEK293 reporter line; also: nearly all actives have a fitted effect of over 80% in size)
[3] = qHTS for Inhibitors of the Functional Ribonucleoprotein Complex (vRNP) of Lymphocytic Choriomeningitis Arenaviruses (LCMV): Viability assay - alamar blue signal for LCMV Primary Screen (AID 1347085; calls by dose curve; tested in HEK293 reporter line; also: nearly all actives have a fitted effect of over 80% in size)
[4] = target: Nucleoprotein (Lymphocytic choriomeningitis virus (strain Armstrong)) (UniProt P09992); test: qHTS for Inhibitors of the Functional Ribonucleoprotein Complex (vRNP) of Lymphocytic Choriomeningitis Arenaviruses (LCMV): LCMV Primary Screen - GLuc reporter signal (AID 1347086); also: nearly all actives have a fitted effect of over 70% in size
Sequence of Nucleoprotein (Lymphocytic choriomeningitis virus (strain Armstrong)) (P09992 whole entry, looked up): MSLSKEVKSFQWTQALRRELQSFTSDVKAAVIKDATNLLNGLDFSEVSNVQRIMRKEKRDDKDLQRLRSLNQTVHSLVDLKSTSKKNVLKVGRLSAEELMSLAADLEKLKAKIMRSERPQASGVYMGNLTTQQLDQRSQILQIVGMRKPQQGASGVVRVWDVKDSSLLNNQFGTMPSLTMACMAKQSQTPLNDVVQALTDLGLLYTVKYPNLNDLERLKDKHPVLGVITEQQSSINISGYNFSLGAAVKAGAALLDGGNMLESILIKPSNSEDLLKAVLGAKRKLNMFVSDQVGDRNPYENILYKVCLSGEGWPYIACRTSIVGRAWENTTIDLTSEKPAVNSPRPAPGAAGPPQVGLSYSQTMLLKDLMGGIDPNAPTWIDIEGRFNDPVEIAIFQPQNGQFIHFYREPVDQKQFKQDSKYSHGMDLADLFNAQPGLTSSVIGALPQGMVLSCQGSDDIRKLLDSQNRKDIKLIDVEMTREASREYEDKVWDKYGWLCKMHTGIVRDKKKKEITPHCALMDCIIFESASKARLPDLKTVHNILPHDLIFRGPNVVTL
% is scaled to controls: 0 for no effect and ±100 for the full control effect.
Also: series mostly up to about 57 µM.

Cc1c(C(=O)NCCO)[n+](=O)c2ccccc2n1[O-]
inactive: Potency [1] | Potency [2] | Potency [3] | Potency [4]

CO[C@@]1(NC(=O)CSCC#N)C(=O)N2C(C(=O)O)=C(CSc3nnnn3C)CS[C@@H]21
inactive: Potency [1] | Potency [2] | Potency [3] | Potency [4]

COc1cccc(OC)c1C(=O)N[C@@H]1C(=O)N2[C@@H]1SC(C)(C)[C@@H]2C(=O)O
inactive: Potency [1] | Potency [2] | Potency [3] | Potency [4]

O=C(O)CN1C(=O)c2cccc3cccc(c23)C1=O
inactive: Potency [1] | Potency [2] | Potency [3] | Potency [4]

O=C(N/N=C/c1ccccc1O)c1ccncc1
inactive: Potency [1] | Potency [2] | Potency [3] | Potency [4]

CN1C[C@@H]2C[C@H]1CN2c1cc2c(cc1F)c(=O)c(C(=O)O)cn2C1CC1
inactive: Potency [1] | Potency [2] | Potency [3] | Potency [4]

CC(C)(Oc1ccc(Cl)cc1)C(=O)OCCCOC(=O)C(C)(C)Oc1ccc(Cl)cc1
inactive: Potency [1] | Potency [2] | Potency [3] | Potency [4]

CC(=O)OC(C)OC(=O)C(C)c1ccc(-c2ccccc2)c(F)c1 (stereo not drawn)
inactive: Potency [1] | Potency [2] | Potency [3] | Potency [4]

CCC(C(=O)OCCN(CC)CC)c1ccccc1 (stereo not drawn)
inactive: Potency [1] | Potency [2] | Potency [3] | Potency [4]

Cc1oc(=O)oc1CN1CCN(c2cc3c(cc2F)c(=O)c(C(=O)O)c2n3C(C)S2)CC1 (stereo not drawn)
inactive: Potency [1] | Potency [2] | Potency [3] | Potency [4]

Cc1cc2c(cc1S(N)(=O)=O)S(=O)(=O)CCC2
inactive: Potency [1] | Potency [2] | Potency [3] | Potency [4]

Cc1cc(=O)n(-c2ccccc2)n1C
inactive: Potency [1] | Potency [2] | Potency [3] | Potency [4]

Nc1ccn([C@@H]2O[C@H](CO)[C@@H](O)C2O)c(=O)n1 (stereo partly drawn)
inactive: Potency [1] | Potency [2] | Potency [3] | Potency [4]

O=C(OCCN1CCOCC1)c1cccnc1Nc1cccc(C(F)(F)F)c1
inactive: Potency [1] | Potency [2] | Potency [3] | Potency [4]

Nc1ncnc(Nc2ccccc2)n1
inactive: Potency [1] | Potency [2] | Potency [3] | Potency [4]

Cc1cc(-n2nc3ccc(Cl)cc3n2)c(O)c(C(C)(C)C)c1
inactive: Potency [1] | Potency [2] | Potency [3] | Potency [4]

CCOc1cc(CC(=O)N[C@@H](CC(C)C)c2ccccc2N2CCCCC2)ccc1C(=O)O
inactive: Potency [1] | Potency [2] | Potency [3] | Potency [4]

CCOc1ccc(NS(=O)(=O)c2ccc(N)cc2)nn1
inactive: Potency [1] | Potency [2] | Potency [3] | Potency [4]

CC(C)(C)NC[C@H](O)COc1nsnc1N1CCOCC1
inactive: Potency [1] | Potency [2] | Potency [3] | Potency [4]

CC(=O)N(CC(O)CO)c1c(I)c(C(=O)NCCO)c(I)c(C(=O)NCC(O)CO)c1I (stereo not drawn)
inactive: Potency [1] | Potency [2] | Potency [3] | Potency [4]

Nc1c[n+](N2CCOCC2)no1
inactive: Potency [1] | Potency [2] | Potency [3] | Potency [4]

CC(CCc1ccc(O)cc1)NCCc1ccc(O)c(O)c1 (stereo not drawn)
inactive: Potency [1] | Potency [2] | Potency [3] | Potency [4]

NS(=O)(=O)c1cc(C(=O)O)cc(N2CCCC2)c1Oc1ccccc1
inactive: Potency [1] | Potency [2] | Potency [3] | Potency [4]

NC(=O)n1c(O)c(C(=O)c2cccs2)c2cc(Cl)ccc21
inactive: Potency [1] | Potency [2] | Potency [3] | Potency [4]

COc1cc(O)cc(O)c1
inactive: Potency [1] | Potency [2] | Potency [3] | Potency [4]

NC(=O)c1ccccc1O
inactive: Potency [1] | Potency [2] | Potency [3] | Potency [4]

CNCc1ccccc1
inactive: Potency [1] | Potency [2] | Potency [3] | Potency [4]

Cc1c(NC(C)C)c(=O)n(-c2ccccc2)n1C
inactive: Potency [1] | Potency [2] | Potency [3] | Potency [4]

O=C(O)c1ccccc1Nc1cccc(C(F)(F)F)c1
inactive: Potency [1] | Potency [2] | Potency [3] | Potency [4]

Cc1noc(NS(=O)(=O)c2ccc(N)cc2)c1C
inactive: Potency [1] | Potency [2] | Potency [3] | Potency [4]

CC(C)NCC(O)c1ccc(NS(C)(=O)=O)cc1 (stereo not drawn)
inactive: Potency [1] | Potency [2] | Potency [3] | Potency [4]

Nc1nc(N)c(-c2ccccc2)s1
inactive: Potency [1] | Potency [2] | Potency [3] | Potency [4]

N=C(N)N
inactive: Potency [1] | Potency [2] | Potency [3] | Potency [4]

O=C(O)CCCCC(=O)O
inactive: Potency [1] | Potency [2] | Potency [3] | Potency [4]

O=C(O)CCc1nc2ccccc2[nH]1
inactive: Potency [1] | Potency [2] | Potency [3] | Potency [4]

CCCNC(C)C(=O)Nc1ccccc1C (stereo not drawn)
inactive: Potency [1] | Potency [2] | Potency [3] | Potency [4]

CCN(CC)CCNC(=O)c1ccc(N)cc1
inactive: Potency [1] | Potency [2] | Potency [3] | Potency [4]

NS(=O)(=O)c1cc(-c2nn[nH]n2)c(NCc2cccs2)cc1Cl
inactive: Potency [1] | Potency [2] | Potency [3] | Potency [4]

CC(C)(Oc1ccc(Cl)cc1)C(=O)O
inactive: Potency [1] | Potency [2] | Potency [3] | Potency [4]

CCn1cc(C(=O)O)c(=O)c2cnc(N3CCCC3)nc21
inactive: activity change, negative = inhibition [1] 2.17% [at 11.5 µM] | activity change, negative = reduced viability [2] 9.34% [at 11.5 µM] | activity change, negative = lower viability [3] 6.9% [at 11.5 µM] | activity change, negative = inhibition [4] 14.6% [at 11.5 µM]

CC(=O)CC(c1ccccc1)c1c(O)c2ccccc2oc1=O (stereo not drawn)
inactive: Potency [1] | Potency [2] | Potency [3] | Potency [4]

COC(=O)c1cc(Cl)ccc1NS(=O)(=O)C(F)(F)F
inactive: Potency [1] | Potency [2] | Potency [3] | Potency [4]

C[N+]1(C)[C@@H]2CC(OC(=O)[C@H](CO)c3ccccc3)C[C@H]1[C@@H]1O[C@@H]12 (stereo partly drawn)
inactive: Potency [1] | Potency [2] | Potency [3] | Potency [4]

C[C@H]1C[C@@H]2[C@H]([C@@H](O)C[C@@]3(C)[C@H]2CC[C@]3(O)C(=O)CO)[C@@]2(C)C=CC(=O)C=C12
inactive: Potency [1] | Potency [2] | Potency [3] | Potency [4]

Cc1c(C(C)C)c(=O)n(-c2ccccc2)n1C
inactive: Potency [1] | Potency [2] | Potency [3] | Potency [4]

CN1C(CSCC(F)(F)F)Nc2cc(Cl)c(S(N)(=O)=O)cc2S1(=O)=O (stereo not drawn)
inactive: Potency [1] | Potency [2] | Potency [3] | Potency [4]

O=C(COCCOCCOCC(=O)Nc1c(I)cc(I)c(C(=O)O)c1I)Nc1c(I)cc(I)c(C(=O)O)c1I
inactive: Potency [1] | Potency [2] | Potency [3] | Potency [4]

CCCCC(CC)CN1CN(CC(CC)CCCC)CC(C)(N)C1 (stereo not drawn)
inactive: Potency [1] | Potency [2] | Potency [3] | Potency [4]

O=C(O)CN(CCN(CC(=O)O)CC(=O)O)CCN(CC(=O)O)CC(=O)O
inactive: Potency [1] | Potency [2] | Potency [3] | Potency [4]

O=[N+]([O-])c1ccc(/C=N\O)o1
inactive: Potency [1] | Potency [2] | Potency [3] | Potency [4]

CC(=O)Oc1cccc2c1C(=O)c1c(OC(C)=O)cc(C(=O)O)cc1C2=O
inactive: Potency [1] | Potency [2] | Potency [3] | Potency [4]

CN[C@@H](C)Cc1ccccc1
inactive: Potency [1] | Potency [2] | Potency [3] | Potency [4]

Cc1ccc(C(=O)c2ccc(CC(=O)O)n2C)cc1
inactive: Potency [1] | Potency [2] | Potency [3] | Potency [4]

CC(C)COC(=O)c1ccc(N)cc1
inactive: Potency [1] | Potency [2] | Potency [3] | Potency [4]

O=C(O)c1ccccc1C(=O)Nc1ccc(S(=O)(=O)Nc2nccs2)cc1
inactive: Potency [1] | Potency [2] | Potency [3] | Potency [4]

O=C(CCBr)N1CCN(C(=O)CCBr)CC1
inactive: Potency [1] | Potency [2] | Potency [3] | Potency [4]

CCCCOCCOC(=O)c1cccnc1
inactive: Potency [1] | Potency [2] | Potency [3] | Potency [4]

O=C(NCN1CCOCC1)c1cnccn1
inactive: Potency [1] | Potency [2] | Potency [3] | Potency [4]

Cn1c(=O)c2c(ncn2CC(=O)O)n(C)c1=O
inactive: Potency [1] | Potency [2] | Potency [3] | Potency [4]

O=C(O)CCCCC1CCSS1 (stereo not drawn)
inactive: Potency [1] | Potency [2] | Potency [3] | Potency [4]

CC(=O)OCC(=O)[C@@]1(O)[C@H](OC(C)=O)C[C@H]2[C@@H]3CCC4=CC(=O)C=C[C@]4(C)[C@@]3(F)[C@@H](O)C[C@@]21C
inactive: Potency [1] | Potency [2] | Potency [3] | Potency [4]

O=C1c2ccccc2CCc2ccccc21
inactive: Potency [1] | Potency [2] | Potency [3] | Potency [4]

NS(=O)(=O)c1cc2c(cc1Cl)NC(C(Cl)Cl)NS2(=O)=O (stereo not drawn)
inactive: Potency [1] | Potency [2] | Potency [3] | Potency [4]

CC(=O)Nc1ccc(OC(=O)c2ccccc2OC(C)=O)cc1
inactive: Potency [1] | Potency [2] | Potency [3] | Potency [4]

CC(CCc1ccccc1)NCC(O)c1ccc(O)c(C(N)=O)c1 (stereo not drawn)
inactive: Potency [1] | Potency [2] | Potency [3] | Potency [4]

CC(=O)Oc1ccc(C)cc1
inactive: Potency [1] | Potency [2] | Potency [3] | Potency [4]

COC(=O)c1ccc(O)cc1
inactive: Potency [1] | Potency [2] | Potency [3] | Potency [4]

OC[C@@H](O)[C@@H](O[C@@H]1O[C@H](CO)[C@H](O)[C@H](O)[C@H]1O)[C@H](O)[C@@H](O)CO
inactive: Potency [1] | Potency [2] | Potency [3] | Potency [4]

CN/C(=C\[N+](=O)[O-])NCCSCc1csc(CN(C)C)n1
inactive: Potency [1] | Potency [2] | Potency [3] | Potency [4]

NC(N)=NS(=O)(=O)c1ccc(N)cc1
inactive: Potency [1] | Potency [2] | Potency [3] | Potency [4]

CCC1(C)CC(=O)NC1=O (stereo not drawn)
inactive: Potency [1] | Potency [2] | Potency [3] | Potency [4]

CCC1=C(C)CN(C(=O)NCCc2ccc(S(=O)(=O)NC(=O)NC3CCC(C)CC3)cc2)C1=O (stereo not drawn)
inactive: Potency [1] | Potency [2] | Potency [3] | Potency [4]
